From PubChem BioAssay AID602179 (National Center for Advancing Translational Sciences (NCATS), 2012)
In all, about 390,000 compounds went through this assay and about 360 (0.092%) were called active. The call rests on the fitted dose curve; in most records, active means well fitted inhibition curve with a large enough effect; inconclusive means small, poorly fitted or top-dose-only effect; inactive means no such curve, though single readings can be large or run the other way. Only a selection was taken, and actives are over-represented in it overall.

The molecules below were run against Isocitrate dehydrogenase [NADP] cytoplasmic (Homo sapiens) (UniProt O75874) (assay: qHTS for Inhibitors of mutant isocitrate dehydrogenase 1 (IDH1): qHTS). Details: IDH1-R132H enzyme, NADPH consumption, diaphorase/resazurin fluorescence; series mostly up to 76.6 µM; activity change, negative = inhibition: at the top concentration.
Chain of Isocitrate dehydrogenase [NADP] cytoplasmic (Homo sapiens) (O75874 whole entry R132H, stated change not applied, canonical isoform): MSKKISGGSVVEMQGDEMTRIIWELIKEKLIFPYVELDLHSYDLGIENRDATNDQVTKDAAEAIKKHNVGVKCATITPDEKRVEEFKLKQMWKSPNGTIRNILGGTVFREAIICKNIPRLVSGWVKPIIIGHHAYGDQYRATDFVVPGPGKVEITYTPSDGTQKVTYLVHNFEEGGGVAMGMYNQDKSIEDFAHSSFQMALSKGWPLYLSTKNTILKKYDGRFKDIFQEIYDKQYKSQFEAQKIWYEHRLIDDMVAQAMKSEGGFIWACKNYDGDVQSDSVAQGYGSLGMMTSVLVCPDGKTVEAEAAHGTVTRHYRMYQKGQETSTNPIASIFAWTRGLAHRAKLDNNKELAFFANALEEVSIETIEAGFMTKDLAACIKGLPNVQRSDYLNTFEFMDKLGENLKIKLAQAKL
Excerpt: Unbiased genomic sequencing for 22 glioma genomes found recurrent mutation of isocitrate dehydrogenase 1 (IDH1) on chromosome 2q33-a gene encoding the cytosolic isoform of IIDH1associated with the tricarboxylic acid cycle (TCA) that catalyzes the oxidative decarboxylation of isocitrate, yielding alpha-ketoglutarate and CO2 via NADP+ to NADPH conversion. Subsequent studies confirmed the recurrent IDH mutations in up to 70% of secondary gliomas and in 10% of AML cases. […] This in effect defines IDH1 as an oncogene, and provides an extraordinary opportunity to discover chemical probes against mutant IDH1 that may translate into much needed new therapies for glioma and AML patients. […] NIH Chemical Genomics Center [NCGC] NIH Molecular Libraries Probe Centers Network [MLPCN] MLPCN Grant: DA032129 Assay Submitter (PI): Lenny Dang, Agios Pharmaceuticals
IDH1-R132H (0.5 ug/mL) was dispensed into black, solid-bottom 1536-well plates at 3 uL/well in 20 mM Tris-HCl (pH 7.5), 150 mM NaCl, 10 mM MgCl2, 4 mM beta-ME, and 0.05% protease-free BSA. Then, 23 nL of compounds or DMSO were delivered to each well using a pin tool. A pre-read was run on the Viewlux to identify fluorescent compounds (540 nm excitation filter, 598 nm emission filter, bodipy mirror and 2 second exposure). After 30 minutes of incubation with compound, 3 uL of substrate mix were dispensed (0.016 mM NADPH, 2 mM alpha-KG, 20 mM Tris-HCl (pH 7.5), 150 mM NaCl, 10 mM MgCl2, and 0.05% protease-free BSA). Plates were spun for 1 min at 1000xg and incubated at room temperature for 80 min. Then 1.5 uL of each detection reagent component for the coupling system were added (0.12 mg/mL diaphorase and 0.072 mM resazurin, each in 20 mM Tris-HCl (pH 7.5), 150 mM NaCl, 10 mM MgCl2, and 0.05% protease-free BSA ) The protein, substrate and two detection components were maintained at 4 °C throughout the screen. Additionally, the substrate and resazurin reagents were protected from light. The plates were measured on an Envision plate reader for fluorescence signal using a 540 nm excitation filter and 590 nm emission filter with 10 flashes. 1x and 0x (no-enzyme) IDH1-R132H enzyme control were used to normalize %Activity of identified inhibitors; 0x enzyme values corresponded to 100% Activity (full inhibition), while 1x IDH1-R132H enzyme values were used to normalize 0%Activity (no inhibition). Concentration-response curves were fitted to the signals arising from the resulting fluorescence. The concentration-effect curves were then classified based on curve quality (r2), response magnitude and degree of measured activity, and compounds were subsequently categorized based on their curve class. […] Keywords: isocitrate dehydrogenase, IDH1, IDH1-R132H, MLSMR, MLPCN, NIH Roadmap, qHTS, NCGC
Further: nearly all actives have a fitted effect of over 65% in size.
On the % scale 0 is the no-effect control and ±100 the full control effect; potency means the concentration at half of the fitted maximal effect.

Structure (SMILES)	Potency	activity change, negative = inhibition
CCOCCc1c(O)[nH]c(=S)[nH]c1=O	–	0% (inactive)
CC(C)Oc1ccc(NC(=O)c2cc3ccccc3o2)cc1	–	44.4% (inactive)
Cn1c(O)c(C=NCCN2CCNCC2)c(=O)n(C)c1=O	–	3.83% (inactive)
O=C(Nc1ccc(Cl)cc1C(=O)c1ccccc1)c1cc(Cl)cc(Cl)c1	–	-0.857% (inactive)
CC(C)(C)c1ccc(S(=O)(=O)Nc2ccc(O)c(Sc3nc4ccccc4s3)c2)cc1	39.8 µM (active)	–
